Test results reported in PubChem BioAssay (NCATS).
Results filed as inconclusive are left out. A call without a number means that no potency is given here. More than one record can exist for a structure, and the calls need not agree. Activity calls are given as the source filed them. Calls follow the shape of the dose curve; as a rule, active = well fitted inhibition curve with a large enough effect; inconclusive = small, poorly fitted or top-dose-only effect; inactive = no such curve, though single readings can be large or run the other way.

target: M-phase phosphoprotein 8 (Homo sapiens) (UniProt Q99549); experiment: qHTS Validation Assay for Inhibitors for MPP8 Chromodomain Interactions with Methylated Histone Tails (AID 488949); conditions: AlphaScreen MPP8 binding to H3K9me3 peptide; series mostly up to 57.1 µM; also: nearly all actives have a fitted effect of over 55% in size
Sequence (Q99549 whole entry, looked up): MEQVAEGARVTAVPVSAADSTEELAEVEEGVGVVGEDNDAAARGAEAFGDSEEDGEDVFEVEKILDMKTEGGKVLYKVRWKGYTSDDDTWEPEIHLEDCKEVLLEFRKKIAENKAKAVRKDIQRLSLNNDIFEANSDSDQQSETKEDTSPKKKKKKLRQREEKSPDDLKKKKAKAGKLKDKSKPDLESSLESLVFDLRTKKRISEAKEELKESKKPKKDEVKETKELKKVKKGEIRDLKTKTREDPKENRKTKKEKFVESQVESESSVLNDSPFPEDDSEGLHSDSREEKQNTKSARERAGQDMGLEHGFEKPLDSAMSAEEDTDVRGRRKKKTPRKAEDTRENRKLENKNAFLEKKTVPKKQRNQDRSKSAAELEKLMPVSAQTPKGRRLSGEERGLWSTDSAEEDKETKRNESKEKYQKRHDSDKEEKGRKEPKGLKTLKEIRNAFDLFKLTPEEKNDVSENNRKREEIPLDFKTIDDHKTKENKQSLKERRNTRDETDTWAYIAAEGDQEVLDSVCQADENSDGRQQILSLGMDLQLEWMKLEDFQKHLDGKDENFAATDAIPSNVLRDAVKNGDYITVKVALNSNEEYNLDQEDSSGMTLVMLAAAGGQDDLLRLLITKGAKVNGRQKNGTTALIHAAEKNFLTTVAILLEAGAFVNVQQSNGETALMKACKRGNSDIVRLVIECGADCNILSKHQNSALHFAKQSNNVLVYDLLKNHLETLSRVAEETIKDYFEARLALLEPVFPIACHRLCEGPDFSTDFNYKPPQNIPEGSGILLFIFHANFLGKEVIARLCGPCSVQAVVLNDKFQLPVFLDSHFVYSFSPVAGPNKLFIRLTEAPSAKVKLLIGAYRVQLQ
From the text: As our understanding of epigenetics expands, it is becoming clear that players in this field are potential targets for drug development. This area of epigenetic therapy has established applications for the treatment of cancer and neurological diseases. We have been involved in this field for a number of years and have performed high-throughput screens to identify the first small molecule inhibitors of protein methyltransferases. These methyltransferases target multiple substrates, and thus regulate many arms of an epigenetic pathway. The methylation of different substrates often generates docking sites for effector proteins that harbor binding domains (chromo, tudor, PHD, MBT and ANK repeats). It has been proposed that the binding sites generated for different proteins by these post-translational modifcations mediate downstream effects on chromatin. Consistent with this theory, di- and tri-methylation of histone H3K9 facilitates the binding of heterochromatin protein HP1. The HP1 protein harbors a chromodomain that is responsible for the methyl-dependent interaction between HP1 and lysine 9 of histone H3. HP1 was first described in flies as a heterochromatin associated protein that can regulate gene silencing. It harbors a chromodomain that binds H3K9me3. In addition, it harbors a chromoshadow domain that interacts with a large number of proteins that are involved in heterochromatin formation and gene repression. There are three highly related HP1 isoforms. All three variants are associated with pericentric heterochromatin and it is not clear whether they have specific or redundant functions. MPP8 is also involved in the repression of gene in euchromatic regions (unpublished data) and like HP1 its chromodomain binds H3K9me3. MPP8 harbors an ankyrin repeat region that is likely involved in binding and recruiting interacting proteins with transcriptional repressive function, much like the chromoshadow domain of HP1 does. We hypothesize that by inhibiting specific protein-protein interactions we will be able to develop compounds that block a single arm of an epigenetic pathway. The specificity attained by blocking a single protein-protein interaction will be far greater than that attained by blocking the enzyme that regulates one of many interactions. Low-affinity protein-protein interactions (Kd in the single- to double-digit micromolar range) such as those discussed here have been very difficult to assay by traditional techniques such as fluorescence polarization or fluorescence resonance energy transfer. We have developed a sensitive chemiluminescence-based assay (Quinn, et al. 2009), which serves as the starting point for this project. The following is a validation assay to identify lead compounds that can block methyl-dependent protein-protein interactions (specifically MPP8), which can be used as probes to analyze these methyl-driven interactions and perhaps even developed into targeted epigenetic therapies. Assay Provider: Mark T. Bedford, MD Anderson Screening Center PI: Austin, C.P. Screening Center: NIH Chemical Genomics Center [NCGC]
To each well, 2 uL of MPP8 protein (final 50 nM) and 1 uL biotinylated histone peptide trimethylated at Lys9 [b-H3(1-18)K9me3] (final 50 nM) was added in 1x PBS buffer, pH 7.4, containing 0.01% Tween-20 using a nanoliter dispenser. Formation of a protein-peptide complex proceeded at room temperature for 30 min. A Kalypsys pin-tool was employed to transfer 23 nL of library compound solution in DMSO to each well. Aurintricarboxylic acid (ATA) was used as an intraplate control with a 12-point titration in duplicate. Following a 30 min incubation of the protein-peptide complex with compounds at room temperature, a mixture of 40 ug/mL each streptavidin-coated donor and nickel chelate acceptor AlphaScreen beads (final 10 ug/mL) was added in a 1 uL dispense for a final volume of 4 uL. Plates were incubated protected from the light for 30 min at room temperature. […]
Potency is read from the fitted curve at half-maximal effect.

For `CN1C2CCC1CC(OC(=O)c1c[nH]c3ccccc13)C2` (configuration not stated), which Potency is on record?
Its Potency is “inactive”.

`COc1cc(NS(C)(=O)=O)ccc1Nc1c2ccccc2nc2ccccc12` was tested. Which Potency did it give?
The Potency was 39.8 µM (active) and inactive.

`CNCCC=C1c2ccccc2CCc2ccccc21` was tested. Which Potency did it give?
The Potency was “inactive”.

With `COC(=O)[C@H]1[C@H]2C[C@H]3c4[nH]c5ccccc5c4CCN3C[C@H]2CC[C@@H]1O` as the compound, how does the Potency read?
The Potency was “inactive”.

For `CC(=O)O[C@H]1C[C@@H]2CC[C@@H]3[C@H](CC[C@@]4(C)[C@H]3C[C@H]([N+]3(C)CCCCC3)[C@@H]4OC(C)=O)[C@@]2(C)C[C@@H]1[N+]1(C)CCCCC1`, which Potency is on record?
The Potency was “inactive”.

How did the Potency turn out when `Oc1ccc(O)cc1` was run?
The Potency was “inactive”.

With `C1CCc2nnnn2CC1` as the compound, how does the Potency read?
Its Potency is “inactive”.

With `CCC(NC(C)C)C(O)c1ccc(O)c(O)c1` (configuration not stated) as the compound, how does the Potency read?
The Potency was “inactive”.

With `COc1cc(-c2ccc(=O)[nH]n2)ccc1OC(F)F` as the compound, how does the Potency read?
Its Potency is “inactive”.

Which Potency does the source give for `CC[C@H](C)C(=O)O[C@H]1CCC=C2C=C[C@H](C)[C@H](CC[C@@H]3C[C@@H](O)CC(=O)O3)[C@H]21` here?
Its Potency is “inactive”.

`C[C@@H]1C(=O)NC2=Nc3cccc(Cl)c3CN21` was tested. Which Potency did it give?
Its Potency is “inactive”.

How did the Potency turn out when `C[N+]1(CCCCC[N+]2(C)CCCC2)CCCC1` was run?
The Potency was “inactive”.

How did the Potency turn out when `Nc1cc(Cl)c(NC2=NCCN2)c(Cl)c1` was run?
The Potency was “inactive”.

For `C[C@]12CC[C@@H]3c4ccc(O)cc4CC[C@H]3[C@@H]1CC[C@@H]2O`, which Potency is on record?
Its Potency is “inactive”.

How did the Potency turn out when `CC(C)C[C@H]1C(=O)N2CCC[C@H]2[C@]2(O)O[C@](NC(=O)[C@@H]3C=C4c5cccc6[nH]c(Br)c(c56)C[C@H]4N(C)C3)(C(C)C)C(=O)N12` was run?
The Potency was “inactive”.

With `CC(CCc1ccccc1)NCC(O)c1ccc(O)c(C(N)=O)c1` (configuration not stated) as the compound, how does the Potency read?
The Potency was “inactive”.

With `N[C@H](CO)C(=O)O` as the compound, how does the Potency read?
The Potency was “inactive”.

How did the Potency turn out when `CC(C)NC[C@@H](O)COc1cccc2ccccc12` was run?
Its Potency is “inactive”.

How did the Potency turn out when `COc1cc2c(cc1O)CC[C@@H]1[C@@H]2CC[C@]2(C)[C@@H](O)CC[C@@H]12` was run?
Its Potency is “inactive”.

How did the Potency turn out when `CNCCC(Oc1ccccc1C)c1ccccc1` (configuration not stated) was run?
Its Potency is “inactive”.

For `CC1(C)CCC(NC(=O)[C@@H](N)CCC(=O)O)CC1`, which Potency is on record?
Its Potency is “inactive”.

For `CCCC1O[C@@H]2C[C@H]3[C@@H]4CCC5=CC(=O)C=C[C@]5(C)[C@H]4[C@@H](O)C[C@]3(C)[C@]2(C(=O)CO)O1` (some centres not stated), which Potency is on record?
Its Potency is “inactive”.

How did the Potency turn out when `CCCn1c(=O)[nH]c(=O)c2[nH]cnc21` was run?
Its Potency is “inactive”.

With `O=C(O)c1cc2cc(Cc3cccnc3)ccc2o1` as the compound, how does the Potency read?
The Potency was “inactive”.

With `O=C1CCC(c2ccc(-n3ccnc3)cc2)=NN1` as the compound, how does the Potency read?
Its Potency is “inactive”.

Which Potency does the source give for `CN=C(NC#N)Nc1ccc(C2=NNC(=O)CC2C)cc1` (configuration not stated) here?
The Potency was “inactive”.

`N[C@@H](Cc1cnc[nH]1)C(=O)O` was tested. Which Potency did it give?
Its Potency is “inactive”.
